Reference: PubChem BioAssay (NCI)
This is part of a sample that, as a whole, favours compounds with a hit. Of some 79,000 tested, about 15% had one in any assay. Calls of active or inactive are those of the source. Rule as the data show it: active = growth inhibition above about 70%; inactive = the rest.

Assays:
[1] = NCI Yeast Anticancer Drug Screen. Data for the rad52 strain (AID 147);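 also: 0% = growth of vehicle-treated control cultures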; details: S. cerevisiae rad52 mutant growth inhibition, active compounds read high
Procedure, shortened: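 Compounds are applied to a genetically defined yeast strain lacking normal DNA damage repair, and inhibition of growth is expressed relative to cultures given vehicle only.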

[2] = NCI Yeast Anticancer Drug Screen. Data for the wt1 strain (AID 149);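 also: 0% = growth of vehicle-treated wt1 cultures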; details: S. cerevisiae wt1 strain (SPY 50644) growth inhibition, active compounds read high
Procedure, shortened: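 Using yeast strain wt1, compound-induced growth inhibition was determined against vehicle-treated cultures.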

[3] = NCI Yeast Anticancer Drug Screen. Data for the rad50EPP+ strain (AID 151);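 also: 0% = growth of vehicle-treated control cultures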; details: S. cerevisiae rad50 mutant strain, active compounds read high
Procedure, shortened: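 Compounds were applied to the rad50EPP+ yeast strain, which bears a defined DNA repair alteration, and growth inhibition was determined relative to vehicle-treated cultures.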

[4] = NCI Yeast Anticancer Drug Screen. Data for the rad50 strain (AID 155);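 also: 0% = growth of vehicle-only cultures of the same strain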; details: S. cerevisiae rad50 strain growth inhibition, active compounds read high
Procedure, shortened: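 Relative growth inhibition (compound vs vehicle) was measured in yeast with a defined repair-gene alteration.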

[5] = NCI Yeast Anticancer Drug Screen. Data for the mec2-1 strain (AID 157); details: S. cerevisiae mec2-1 strain, active compounds read high
Procedure, shortened: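 Strain: mec2-1 (DNA repair/cell cycle alteration). Compound exposure, then growth measured; inhibition expressed relative to vehicle.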

[6] = NCI Yeast Anticancer Drug Screen. Data for the rad14 strain (AID 159);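 also: 0% = growth of vehicle-treated control cultures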; details: S. cerevisiae rad14 strain growth inhibition, active compounds read high
Procedure, shortened: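 Screen for anticancer potential: a yeast strain altered in DNA damage repair is grown with compound, and reduced growth is quantified against vehicle controls.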

[7] = NCI Yeast Anticancer Drug Screen. Data for the sgs1 mgt1 strain (AID 161);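 also: 0% = growth of cultures given vehicle only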; details: S. cerevisiae sgs1 mgt1 strain, active compounds read high
Procedure, shortened: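 Genetically altered yeast, compound exposure, growth inhibition relative to vehicle.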

[8] = NCI Yeast Anticancer Drug Screen. Data for the cln2 rad14 strain (AID 165);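 also: 0% = growth equal to vehicle treated cultures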; details: S. cerevisiae cln2 rad14 strain, active compounds read high
Procedure, shortened: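 Compounds are applied to the cln2 rad14 yeast strain, and growth is then compared with that of vehicle-treated cultures to give inhibition.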

[9] = NCI Yeast Anticancer Drug Screen. Data for the wt2 strain (AID 169);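 also: 0% = growth of vehicle-treated yeast cultures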; details: S. cerevisiae wt2 strain growth inhibition, active compounds read high
Procedure, shortened: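 This strain belongs to a panel of yeast strains with defined genetic alterations in DNA damage repair or cell cycle control. Compounds are applied, and growth inhibition is measured against vehicle-treated cultures.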

[10] = NCI Yeast Anticancer Drug Screen. Data for the mlh1 strain (AID 171);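 also: 0% = growth of vehicle-treated control cultures of the same strain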; details: S. cerevisiae mlh1 strain growth inhibition, active compounds read high
Procedure, shortened: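 Growth of the mutant yeast strain after compound exposure, expressed as inhibition relative to vehicle-only controls.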

[11] = NCI Yeast Anticancer Drug Screen. Data for the sgs1 strain (AID 173);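 also: 0% = growth of vehicle-only control cultures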; details: S. cerevisiae sgs1 mutant, active compounds read high
Procedure, shortened: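 Growth of a yeast strain bearing a defined genetic alteration is measured after compound treatment. Inhibition is expressed relative to vehicle-only controls.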

[12] = NCI Yeast Anticancer Drug Screen. Data for the mlh1 rad18 strain (AID 175); details: S. cerevisiae mlh1 rad18 strain growth inhibition, active compounds read high
Procedure, shortened: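 Read-out is yeast growth inhibition, calculated against vehicle-only controls. The compound was applied to a strain engineered with DNA damage repair alterations.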

[13] = NCI Yeast Anticancer Drug Screen. Data for the CLN2oe strain (AID 163);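 also: 0% = growth of vehicle-only control cultures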; details: S. cerevisiae CLN2oe strain, active compounds read high
Procedure, shortened: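 Growth of a genetically modified yeast strain is measured after compound exposure and compared with cultures given vehicle alone.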

[14] = NCI Yeast Anticancer Drug Screen. Data for the bub3 strain (AID 167); details: S. cerevisiae bub3 mutant strain, active compounds read high
Procedure, shortened: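 Screening used yeast with an engineered genetic alteration affecting cell cycle control. Compound-exposed cultures were compared with vehicle cultures, and reduced growth was taken as inhibition.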

[15] = NCI Yeast Anticancer Drug Screen. Data for the rad18 strain (AID 177); details: S. cerevisiae rad18 mutant growth inhibition, active compounds read high
Procedure, shortened: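 Growth of the mutant yeast strain after compound exposure, normalised to vehicle-only cultures.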

[16] = at 5.0 µM (retest, dose inferred, filed as 0.5)
[17] = at 50.0 µM (retest, dose inferred, filed as 5.0)

Measured: growth inhibition

COC(=O)CSc1nnc(CSc2ccc(Cl)cc2)n1-c1ccccc1
inactive: [1]; at 1.2 µM 1% | [1]; at 3.7 µM 3% | [1]; at 11.0 µM 5% | [1]; at 33.0 µM 12% | [1]; at 100.0 µM 5% | [2]; at 1.2 µM -1% | [2]; at 3.7 µM -2% | [2]; at 11.0 µM -3% | [2]; at 33.0 µM 0% | [2]; at 100.0 µM 2% | [3]; at 1.2 µM -2% | [3]; at 3.7 µM 0% | [3]; at 11.0 µM -2% | [3]; at 33.0 µM -5% | [3]; at 100.0 µM -11% | [4]; at 1.2 µM 2% | [4]; at 3.7 µM 4% | [4]; [16] -16% | [4]; at 11.0 µM 9% | [4]; at 33.0 µM 15% | [4]; [17] 15% | [4]; at 50.0 µM 6.25% | [4]; at 100.0 µM 12% | [5]; at 1.2 µM -3% | [5]; at 3.7 µM -1% | [5]; [16] -9% | [5]; at 11.0 µM 3% | [5]; at 33.0 µM 10% | [5]; [17] 18% | [5]; at 50.0 µM 16.9% | [5]; at 100.0 µM 12% | [6]; at 1.2 µM 0% | [6]; at 3.7 µM 2% | [6]; at 11.0 µM 10% | [6]; at 33.0 µM 15% | [6]; at 100.0 µM 13% | [7]; [16] -11% | [7]; [17] 68% | [7]; at 50.0 µM 58.5% | [8]; [16] -6% | [8]; [17] 43% | [8]; at 50.0 µM 44% | [9]; at 1.2 µM -1% | [9]; at 3.7 µM 1% | [9]; at 11.0 µM -1% | [9]; at 33.0 µM 1% | [9]; at 100.0 µM 4% | [10]; at 1.2 µM -1% | [10]; at 3.7 µM -1% | [10]; at 11.0 µM 2% | [10]; at 33.0 µM 9% | [10]; at 100.0 µM 14% | [11]; at 1.2 µM -2% | [11]; at 3.7 µM -3% | [11]; at 11.0 µM 2% | [11]; at 33.0 µM 13% | [11]; at 100.0 µM 15% | [12]; [16] -11% | [12]; [17] 32% | [12]; at 50.0 µM 7%

O=[N+]([O-])/C(C(Cl)=C(Cl)Cl)=C1/OCCS1
active: [1]; at 3.7 µM 72% | [1]; at 11.0 µM 97% | [1]; at 33.0 µM 99% | [1]; at 100.0 µM 99% | [2]; at 11.0 µM 94% | [2]; at 33.0 µM 99% | [2]; at 100.0 µM 99% | [3]; at 33.0 µM 77% | [4]; at 11.0 µM 95% | [4]; at 33.0 µM 99% | [4]; [17] 100% | [4]; at 50.0 µM 90.5% | [4]; at 100.0 µM 99% | [5]; at 11.0 µM 97% | [5]; at 33.0 µM 98% | [5]; [17] 100% | [5]; at 50.0 µM 93.6% | [5]; at 100.0 µM 98% | [6]; at 11.0 µM 96% | [6]; at 33.0 µM 99% | [6]; at 100.0 µM 98% | [13]; at 11.0 µM 94% | [13]; at 33.0 µM 98% | [13]; at 100.0 µM 99% | [8]; [17] 99% | [8]; at 50.0 µM 91% | [14]; at 11.0 µM 90% | [14]; at 33.0 µM 99% | [14]; [17] 100% | [14]; at 50.0 µM 92.5% | [14]; at 100.0 µM 98% | [9]; at 11.0 µM 95% | [9]; at 33.0 µM 99% | [9]; at 100.0 µM 99% | [11]; at 3.7 µM 78% | [11]; at 11.0 µM 97% | [11]; at 33.0 µM 99% | [11]; at 100.0 µM 99% | [12]; [17] 100% | [12]; at 50.0 µM 86.2% | [15]; at 1.2 µM 86% | [15]; at 3.7 µM 93% | [15]; at 11.0 µM 97% | [15]; at 33.0 µM 99% | [15]; at 100.0 µM 98%
inactive: [1]; at 1.2 µM 30% | [2]; at 1.2 µM 4% | [2]; at 3.7 µM 30% | [3]; at 1.2 µM 20% | [3]; at 3.7 µM 37% | [3]; at 11.0 µM 61% | [3]; at 100.0 µM 64% | [4]; at 1.2 µM 19% | [4]; at 3.7 µM 56% | [4]; [16] 16% | [5]; at 1.2 µM 24% | [5]; at 3.7 µM 55% | [5]; [16] 11% | [6]; at 1.2 µM 14% | [6]; at 3.7 µM 39% | [13]; at 1.2 µM 15% | [13]; at 3.7 µM 44% | [8]; [16] -2% | [14]; at 1.2 µM 6% | [14]; at 3.7 µM 27% | [14]; [16] -12% | [9]; at 1.2 µM 7% | [9]; at 3.7 µM 32% | [11]; at 1.2 µM 42% | [12]; [16] 60%

CCCCC1=NNC(=O)C1
active: [4]; [17] 78% | [14]; at 50.0 µM 81.7%
inactive: [1]; at 1.2 µM 2% | [1]; at 3.7 µM 4% | [1]; at 11.0 µM 0% | [1]; at 33.0 µM 7% | [1]; at 100.0 µM 15% | [2]; at 1.2 µM 1% | [2]; at 3.7 µM 2% | [2]; at 11.0 µM 8% | [2]; at 33.0 µM 7% | [2]; at 100.0 µM 5% | [3]; at 1.2 µM -9% | [3]; at 3.7 µM -8% | [3]; at 11.0 µM -16% | [3]; at 33.0 µM -10% | [3]; at 100.0 µM -7% | [4]; at 1.2 µM 3% | [4]; at 3.7 µM -11% | [4]; [16] 45% | [4]; at 11.0 µM -6% | [4]; at 33.0 µM -11% | [4]; at 50.0 µM 3% | [4]; at 100.0 µM 9% | [5]; at 1.2 µM -7% | [5]; at 3.7 µM -5% | [5]; [16] 32% | [5]; at 11.0 µM -8% | [5]; at 33.0 µM -9% | [5]; [17] 57% | [5]; at 50.0 µM -3.3% | [5]; at 100.0 µM 5% | [6]; at 1.2 µM 6% | [6]; at 3.7 µM 11% | [6]; at 11.0 µM 9% | [6]; at 33.0 µM 13% | [6]; at 100.0 µM 18% | [13]; at 1.2 µM -43% | [13]; at 3.7 µM -48% | [13]; at 11.0 µM -52% | [13]; at 33.0 µM -70% | [13]; at 100.0 µM -28% | [8]; [16] 28% | [8]; [17] -56% | [8]; at 50.0 µM 52% | [14]; at 1.2 µM -4% | [14]; at 3.7 µM 0% | [14]; [16] 22% | [14]; at 11.0 µM -11% | [14]; at 33.0 µM 0% | [14]; [17] -26% | [14]; at 100.0 µM 7% | [9]; at 1.2 µM -40% | [9]; at 3.7 µM -45% | [9]; at 11.0 µM -64% | [9]; at 33.0 µM -52% | [9]; at 100.0 µM -66% | [10]; at 1.2 µM -11% | [10]; at 3.7 µM 1% | [10]; at 11.0 µM -7% | [10]; at 33.0 µM -10% | [10]; at 100.0 µM -18% | [11]; at 1.2 µM 10% | [11]; at 3.7 µM 12% | [11]; at 11.0 µM 0% | [11]; at 33.0 µM -22% | [11]; at 100.0 µM 5% | [12]; [16] 53% | [12]; [17] 69% | [12]; at 50.0 µM -34.6% | [15]; at 1.2 µM -10% | [15]; at 3.7 µM 1% | [15]; at 11.0 µM 0% | [15]; at 33.0 µM 1% | [15]; at 100.0 µM 24%
